EPAC2 agonist = qHTS for Agonist of cAMP-regulated guanine nucleotide exchange factor 4 (EPAC2): primary screen | Rap guanine nucleotide exchange factor 4 (Homo sapiens), Q8WZA2 | EPAC2 activation, biochemical qHTS; response scale: 100% = 6.5 mM cAMP response | Potency, µM (titrated, usually from 154 µM), without a hit: at the highest dose activation, actives largely listed as activators | actives 0.079% (n = 360,000) | AID 720711, 2013; note: nearly all actives have a fitted effect of over 50% in size
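Nucleotide exchange monitored as fluorescence drop when BODIPY-GDP leaves Rap1B. Reaction: 100 nM EPAC2, 250 nM RAP1B-BODIPY-GDP, 50 uM GDP, room temperature, kinetic read over 30 min. Activity expressed relative to 6.5 mM cAMP.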
USP1 inh = Inhibitors of USP1/UAF1: Primary Screen. Ubiquitin carboxyl-terminal hydrolase 1 (Homo sapiens), O94782. recombinant USP1/UAF1, Ub-Rhodamine cleavage fluorescence. Potency, µM (highest dose often 57.1 µM), for inactives: top-dose activity change, negative = inhibition, most hits filed as inhibitors. actives 0.23% (n = 390,000). AID 743255, 2014; note: % is set by controls: 0 for no effect and ±100 for the full control effect; nearly all actives have a fitted effect of over 60% in size
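Step one: compound is pinned into 1nM USP1/UAF1 in HEPES pH 7.8 buffer with TCEP. Step two: 15 min room-temperature incubation. Step three: Ub-Rho (150nM final) starts cleavage, tracked by fluorescence over six one-minute reads.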
EPAC2 antagonist = qHTS for Antagonist of cAMP-regulated guanine nucleotide exchange factor 2 (EPAC2): primary screen | Rap guanine nucleotide exchange factor 4 (Homo sapiens), Q8WZA2 | EPAC2 GEF exchange of Rap1B-BODIPY-GDP, fluorescence | Potency, µM (top dose mostly 114 µM), for inactives: at the highest dose activity, negative = inhibition, hits mostly inhibitors | actives 0.18% (n = 360,000) | AID 720708, 2013; note: % is set by controls: 0 for no effect and ±100 for the full control effect; nearly all actives have a fitted effect of over 45% in size
EPAC1 agonist = qHTS for Agonist of cAMP-regulated guanine nucleotide exchange factor 3 (EPAC1): primary screen; EPAC1 agonist qHTS, biochemical assay; response scale: 100% = response to 6.5 mM cAMP; Potency, µM (series often up to 154 µM), inactives show top-dose activation, most hits filed as activators; actives 0.073% (n = 360,000); AID 720707, 2013; note: nearly all actives have a fitted effect of over 60% in size
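Nucleotide exchange assay: 100 nM EPAC1 with 250 nM Rap1B loaded with BODIPY-GDP and 50 uM GDP, room temperature. Fluorescence (480/540 nm) read every 5 min for 30 min; signal change normalized to 6.5 mM cAMP as full agonist.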
EPAC1 antagonist = qHTS for Antagonist of cAMP-regulated guanine nucleotide exchange factor 3 (EPAC1): primary screen; Rap guanine nucleotide exchange factor 3 (Homo sapiens), O95398; EPAC1 GEF assay, Rap1b-BODIPY-GDP exchange fluorescence; Potency, µM (top dose mostly 115 µM), inactives show top-dose activity change, negative = inhibition, hits mostly inhibitors; actives 0.14% (n = 360,000); AID 720709, 2013;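 note: plate controls were vehicle for no effect and positive control for full effect; nearly all actives have a fitted effect of over 50% in size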
* = called active by the depositor; i = inactive; ? = inconclusive; . = no result shown. Compounds with a hit are over-represented: about 0.49% of the library has one in this group of screens. Calls come from the whole dose curve; as a rule, active = well fitted curve in the direction sought with a large enough effect; inconclusive = small, poorly fitted or top-dose-only effect, or another doubt; inactive = no such curve, though single readings can be large; an effect the other way counts as inactive or inconclusive. Potency is the fitted concentration of half-maximal effect.

SMILES	EPAC2 agonist	USP1 inh	EPAC2 antagonist	EPAC1 agonist	EPAC1 antagonist
O=C1NC(=S)SC1=Cc1ccccc1Cl	12.5%	-37.1%	35.5µM*	-0.6%	?
CC1CCCCN1c1cc(C#N)c(C#N)cc1[N+](=O)[O-] (configuration not stated)	2.8%	6.7%	-1.7%	4.5%	-3.7%
COc1cc(CNn2cnnc2)ccc1OCC(=O)NC(C)(C)C	10µM*	4.6%	2.3%	3.1%	-5.2%
CC1CCc2cccc3c2N1c1cc(C#N)c(C#N)cc1O3 (configuration not stated)	24.4%	28.2µM*	3.4%	1.1%	22.2%
C#CCOCCOCCOCCNc1nc(N2CCOCC2)nc(N2CCN(C(=O)[C@H](Cc3cc4ccccc4[nH]3)n3cc([C@@H](N)C(C)CC)nn3)CC2)n1 (some centres not stated)	1.0%	44.7µM*	5.1%	-3.9%	-8.0%
Cc1cc(CSc2ccc(Cl)cc2)ccc1N	16.5%	-22.7%	15.8µM*	5.6%	-3.6%
CCOc1ccc(NC(=O)c2ccc3nc(Cc4ccccc4)oc3c2)cc1	.	-7.3%	.	.	.
COc1cc(/C=C2/SC(=S)N(Cc3ccccc3)C2=O)ccc1OS(C)(=O)=O	19.5%	-4.9%	0.1%	6.4%	-25.8%
CCc1cccc(-n2c(C)nc3c(cnn3-c3ccc(C)c(C)c3)c2=O)c1	.	-19.1%	.	.	.
O=C1NN(c2ccccc2)C(=O)/C1=C\c1ccc(-c2cc([N+](=O)[O-])ccc2O)o1	-22.5%	-28.1%	79.4µM*	-6.4%	-4.4%
CC(C)C(C(=O)O)N1C(=O)/C(=C/C=C/c2ccco2)SC1=S (configuration not stated)	1.1%	?	-17.6%	9.0%	56.2µM*
COc1cc(Cl)cc2c1Sc1ccccc1/C2=C/CCN(C)C	10.7%	-3.3%	-3.3%	0.4%	-1.6%
COC(=O)c1cc(Br)c(=O)n(CCc2ccc(F)cc2)c1	0.3%	-10.4%	28.2µM*	17.2%	2.7%
O=C(O)c1ccc2c3c(cccc13)C(=O)N(c1ccccc1)C2=O	6.5%	-20.2%	6.0%	11.9%	-2.4%
CCCC(=O)OC1CC(C)N(C(=O)c2ccccc2)c2ccc(C)cc21 (configuration not stated)	12.3%	-23.7%	25.1µM*	8.1%	2.2%
COC(=O)c1cn(C(=O)OC)c2ccccc12	3.9%	2.2%	6.8%	-1.0%	-11.0%
C[n+]1cccc2cccc([O-])c21	?	6.31µM*	?	4.3%	-7.1%
C#CCOCCOCCOCCNc1nc(N2CCN(C(=O)CCCCCCCCCCNC(=O)Cn3cc(CCCCCN)nn3)CC2)nc(N2CCN(C(=O)CCCCCCCCCCNC(=O)[C@@H]([C@H](C)O)n3cc(C)nn3)CC2)n1	4.6%	-27.0%	13.5%	2.2%	-14.7%
CCCN1C(=O)S/C(=C\c2ccc(N3CCOCC3)o2)C1=O	?	25.1µM*	6.3%	?	45.7%
COc1ccc(-c2nc3n(c(=O)c2C#N)CCS3)cc1	12.6%	-22.8%	-3.6%	2.9%	?
Cc1cccc(N2C(=O)c3cccc4c(N(C)CCO)ccc(c34)C2=O)c1	100µM*	28.2µM*	72.4%	112µM*	49.2%
CN(Cc1ccccc1)c1ccc2cc(S(=O)(=O)N3CCCCC3)ccc2n1	.	-15.2%	.	.	.
COC(=O)c1cc2c(C)c(C)c3ccccn3c-2c1C(=O)OC	27.8%	?	118.1%	6.5%	7.4%
Cc1cccc(NC(=O)CSc2nc(=O)n(CCN3CCOCC3)c3c2CCC3)c1	.	-24.8%	.	.	.
COc1ccc(CCn2c(=O)c3cccnc3n(CC(=O)Nc3ccc(C)cc3C)c2=O)cc1OC	.	-20.9%	.	.	.
SMILES	EPAC2 agonist	USP1 inh	EPAC2 antagonist	EPAC1 agonist	EPAC1 antagonist
Cc1ccccc1NC(=O)COC(=O)c1ccc(CSc2ccc(Cl)cc2)cc1	7.2%	-12.6%	25.4%	2.7%	-11.6%
Cc1cccc(NC2=C(NCCO)C(=O)c3ccccc3C2=O)c1	12.3%	31.6µM*	-5.2%	6.5%	24.5%
Cc1nc2ccccc2c(=O)n1/N=C/c1ccccc1O	-2.5%	-27.6%	-0.5%	9.8%	79.4µM*
CC1CCc2nn(CC(=O)Nc3ccccc3Cl)cc2C1 (configuration not stated)	.	1.5%	.	.	.
Cn1cc(S(=O)(=O)N2CCc3ccccc32)cc1C(=O)Nc1ccc(C(F)(F)F)cc1	.	-1.2%	.	.	.
O=C(CSc1nc(-c2ccc(F)cc2)nc2ccc(F)cc12)Nc1cccc(C(=O)O)c1	2.3%	-13.1%	5.4%	19.2%	70.8µM*
CCOC(=O)c1ccc(NC2=CC(=O)C(=O)c3ccccc32)cc1	8.0%	7.94µM*	-1.7%	0.2%	-9.6%
CCc1noc(C)c1C(=O)N1CCCSC1=Nc1ccccc1Cl	15.9%	-10.0%	50.1µM*	5.3%	-12.8%
O=C(Nc1ccc2nc(-c3ccco3)c(-c3ccco3)nc2c1)NC1CC1	5.5%	?	13.0%	1.0%	50.1µM*
COc1ccc(S(=O)(=O)N(CC(=O)Nc2cc(C)cc(C)c2)c2ccc(Cl)cc2)cc1	.	-30.5%	.	.	.
Cc1nn(CCc2nn[nH]n2)c2nc(-c3ccc(Br)cc3)cc(C(F)(F)F)c12	-19.7%	-12.1%	31.6µM*	-14.5%	-28.0%
CCCS(=O)(=O)c1c(S(=O)(=O)CCC)c2cc(C(C)(C)C)ccn2c1C(=O)c1ccc(OC)c(OC)c1	.	5.6%	.	.	.
O=C(O)CSc1cc(NS(=O)(=O)c2ccc(Cl)cc2)c2ccccc2c1O	?	25.1µM*	79.4µM*	27.8%	?
COc1cc(CNC(=O)c2cnc3c(-c4cccc(C)c4)c(C)nn3c2C)cc(OC)c1OC	.	-9.4%	.	.	.
CC(=O)N1CCc2c(sc(NC(=O)CS(=O)(=O)c3ccc(F)cc3)c2C(N)=O)C1	3.0%	-28.1%	5.1%	126µM*	0.6%
Cc1ccc(C)c(S(=O)(=O)N2CCN(C(=O)CCc3c[nH]c4ccccc34)CC2)c1	3.5%	-25.0%	-18.5%	11.6%	5.8%
